Rango-impB inh = prevents formation of the Rango-importin beta complex; Rango CFP/YFP FRET sensor + importin beta, 45 min; Potency, µM (series often up to 92.2 µM), for the others: at the top dose inhibition of complex formation; 340,000 tested, 0.031% active; AID 540263;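 further: potency means the concentration at half of the fitted maximal effect; 0% = DMSO wells and 100% = buffer wells lacking importin beta; nearly all actives have a fitted effect of over 15% in size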
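FRET biosensor Rango (snurportin 1 IBB between N-terminal EYFP and C-terminal Cerulean), 50 nM in PBS/1 mM DTT/0.02% Tween-20/0.1% BSA, preincubated 5 min RT with compound; 0.125 microM importin beta added, 45 min RT, CFP/YFP FRET ratio read.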
KCNH2 WT inh = blocks the wildtype human KCNH2 potassium channel; U2OS, BacMam KCNH2, thallium flux FluxOr; hits give low values; activity change, % at 1.84 µM; 340,000 tested, 0.37% active; AID 720551;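 active means maximum activity change below -70%; inconclusive means maximum activity change between -70% and -50%; inactive means maximum activity change above -50%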; further: on the % scale 0 is the no-effect control and ±100 the full control effect
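U2OS cells were transduced with wild-type KCNH2 virus (2.03 x 10^8 / mL) for 4 h at room temperature, then cultured overnight at 37 C. Thallium flux was read with FluxOr dye. Rate constants were normalized to DMSO controls.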
Mm-Cpn inhibitor = inhibitors of Methanococcus maripaludis chaperonin TRiC (MmCpn); 330,000 tested, 0.031% active; purified Mm-Cpn ATPase, ADP Transcreener TR-FRET; AID 504842; Potency, µM (series often up to 76.9 µM), inactives show top-dose activity, negative = inhibition, actives largely listed as inhibitors; active means well fitted inhibition curve with a large enough effect; inconclusive means small, poorly fitted or top-dose-only effect; further: potency means the concentration at half of the fitted maximal effect; on the % scale 0 is the no-effect control and ±100 the full control effect; nearly all actives have a fitted effect of over 80% in size
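ATPase read-out: TR-FRET ADP immunoassay (anti-ADP Eu cryptate vs ADP-d2), ex 320 nm, em 590/665 nm; signal drops as ADP forms. Enzyme 25 nM, ATP 10 uM, 30 min at 37°C after 10 min compound preincubation.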
Rango dissoc inh = prevents RanGTP from dissociating the Rango-importin beta complex. O95149+P62826. Biochemical FRET Rango-importin beta, RanGTP-induced dissociation. Potency, µM (top dose mostly 46.1 µM), without a hit: at the top dose activity change, negative = inhibition. 340,000 tested, 0.071% active; further: potency means the concentration at half of the fitted maximal effect; % of control where 0% means no effect; nearly all actives have a fitted effect of over 45% in size
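Recombinant Rango FRET biosensor (EYFP–snurportin 1 IBB–cerulean CFP10) at 0.1 uM premixed with 0.25 uM importin beta in PBS, 1 mM DTT, 0.02% Tween-20, 0.1% BSA. Compound added 5 min; RanGTP-RCC1 (0.6 uM Ran, 2 mM GTP, 0.2 uM RCC1) then triggers release, read at 45 min.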
KCNH2 3.1 block = KCNH2 3.1 (human) potassium channel inhibition; U2OS KCNH2 3.1, thallium flux FluxOr; hits give low values; 340,000 tested, 0.95% active; activity change, % (tested at about 1.8 µM);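 active means maximum activity change below -70%; inconclusive means maximum activity change from -70% to -50%; inactive means maximum activity change above -50%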;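 further: thallium influx rate constant from kinetic fluorescence after stimulation buffer; on the % scale 0 is the no-effect control and ±100 the full control effect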
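FluxOr-based Tl+ influx in U2OS cells transduced with KCNH2 3.1 virus; rate constants normalized to DMSO controls.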
CCT chaperon mod = modulators of cytosolic chaperonin (CCT/TRiC) activity. purified chaperonin ATPase assay, HTRF ADP detection, 30 min. activity change, % (test concentration not listed), hits read low. 360,000 tested, 0.3% active. AID 651819; in the data active means activity change below about -30%; further: on the % scale 0 is the no-effect control and ±100 the full control effect
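Nucleotide hydrolysis assay: TRiC at 20–40 nM final (set by batch activity) with 10 uM ATP, 30 min at 37 °C, in presence of 76 uM compound. Detection by competitive ADP HTRF, 30 min ambient.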
An asterisk follows results filed as active; ? = inconclusive; / = not tested or not shown; ! = not active in a repeat; [ ] = remark or other dose. A selection: hits, their analogues and other compounds. The true share with any hit is near 1.4%. Unless noted, the call rests on the fitted dose curve.

SMILES	Rango-impB inh	KCNH2 WT inh	Mm-Cpn inhibitor	Rango dissoc inh	KCNH2 3.1 block	CCT chaperon mod
CCN(CC)CCSc1nc2ccccc2n1Cc1ccccc1	-1%	?	-10%	2%	-75*	1
Cc1nc2ccccn2c1C(=O)NN=C1C2CC3CC(C2)CC1C3	-2%	0	0%	-5%	4	-1
O=C(COC(=O)C1CCN(c2ccc(C(F)(F)F)cn2)CC1)Nc1ccc(Cl)cn1	0%	-42	-5%	?	-44	-3
COc1ccc(C2CC(c3ccc(Br)cc3)=NN2C(=O)CN2CCCC2)cc1 (centres undefined)	-2%	27	-12%	-1%	-83*	-2
Clc1ccc(Cn2nnc(-c3ccc(N4CCOCC4)cc3)n2)cc1	-3%	-18	0%	8%	-73*	3
CCc1cccc2c1Sc1ccccc1CC2N1CCNCC1 (centres undefined)	0%	2	/	22%	-77*	-5
Fc1ccc(Cn2nnc(-c3ccc(Cl)cc3)n2)cc1	-1%	-9	-2%	-8%	3	0
Cn1cccc1C(=S)N1CCOCC1	-1%	-7	0%	8%	6	-1
COC(=O)c1ccccc1NS(C)(=O)=O	1%	6	-2%	-17%	-6	0
COc1cccc(/C=N/N2CCN(c3ccccc3OC)CC2)c1	4%	-25	0%	-2%	-120*	-1
COc1ccc(S(=O)(=O)N2CCC3(CC2)OCCN3S(=O)(=O)c2ccccc2)cc1OC	0%	3	-1%	-3%	-2	-1
Cc1ccc(-c2csc(N(CCCN(C)C)C(=O)c3ccco3)n2)cc1	-1%	7	3%	-1%	-49	0
O=C(NCCCn1ccnc1)/C(=C/c1ccccc1)NC(=O)c1ccccc1	-2%	-137*	-6%	-14%	-113*	0
COc1ccccc1N1CCN(S(=O)(=O)c2cnc[nH]2)CC1	0%	-4	-5%	-3%	-13	0
O=C(Nc1ccc2c(c1)nc1n2CCN(Cc2ccccc2)C1)NC1CCCCC1	-4%	-15	-7%	0%	-85*	-3
COC(=O)CSc1nnc(-c2ccncc2)n1N	3%	6	0%	-11%	2	-4
C/C=C/c1ccc(OCCCCN2CC(C)CC(C)C2)c(OC)c1 (centres undefined)	0%	28	-6%[15.4 µM]	34%	2	0
CC(=O)NC(c1ccco1)c1cc(Cl)c2ccc(N(C)C)nc2c1O (centres undefined)	/	/	-9%	/	/	/
Cc1ccc(S(=O)(=O)N2CCN(CC(=O)N/N=C/C=C/c3ccccc3)CC2)cc1	5%	-5	1%	-12%	-75*	-9
O=C(NC1CCCCC1)c1ccc2ccccc2c1O	/	-6	/	/	-2	2
COc1ccc(C(CNC(=O)/C=C/c2c(Cl)nc3ccccn23)N(C)C)cc1 (centres undefined)	0%	-1	-2%	0%	-87*	-1
COc1ccc(S(=O)(=O)NCCC(=O)NCc2ccc(F)cc2)cc1	-1%	45	-1%	5%	-80*	2
N#C/C(=C\c1ccc(-c2ccc(S(=O)(=O)N3CCOCC3)cc2)o1)C(=O)NC1CC1	?	-1	-1%	?	9	2
CC1CCC(C(C)C)C(OC(=O)Cn2c(-c3ccc(Br)cc3)[n+](C)c3ccccc32)C1 (centres undefined)	4%	-104*!	-1%	16%	?	-4
CC(CN1CCOCC1)OC(=O)c1ccc2c(c1)OCCO2 (centres undefined)	-3%	-262*	1%	-3%	20	1
CSc1ccccc1C(=O)C1CCCN(Cc2c(C)n(C)n(-c3ccccc3)c2=O)C1 (centres undefined)	0%	-150*	1%	-11%	-188*	-4

Screening results as filed in PubChem BioAssay.
